Shown are actives, neighbours in structure and some others; about 2.4% of the full set was active somewhere.
WRN inhibitor = blocks human WRN helicase; WRN helicase unwinding, fluorescent forked duplex, kinetic; actives 0.46% (n = 360,000); AID 651768; Potency, µM (highest dose often 114 µM), for the others: top-dose activity change, negative = inhibition, usual class: inhibitors; Q14191; note: % is set by controls: 0 for no effect and ±100 for the full control effect; nearly all actives have a fitted effect of over 55% in size
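Screening of the MLSMR collection measured strand separation of a quenched forked DNA duplex (100 nM) by 20 nM WRN with 2 mM ATP, all final. Compounds were preincubated with enzyme 15 min at room temperature.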
FEN1 inh-1 = human FEN1 inhibition; P39748; Recombinant FEN1 flap cleavage, fluorescence, 15 min; Potency, µM (doses to about 114 µM), for the others: at the highest dose activity change, negative = inhibition, hits mostly inhibitors; actives 0.35% (n = 390,000); note: % is set by controls: 0 for no effect and ±100 for the full control effect; nearly all actives have a fitted effect of over 65% in size
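Compounds are tested as a concentration series against 10 nM FEN1; after a 15 min room-temperature preincubation, 50 nM substrate starts cleavage, with plate reads at 0 and 15 min. Normalized responses are fitted by a Hill equation.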
Pol beta inh = blocks human DNA polymerase beta activity. Pol beta primer extension/strand displacement, fluorescence kinetic. actives 1.3% (n = 340,000). AID 485314. P06746. Potency, µM (doses to about 114 µM), for the others: at the top dose activity change, negative = inhibition, hits mostly inhibitors; note: % is set by controls: 0 for no effect and ±100 for the full control effect
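Pol beta (10 nM) was preincubated with compound for 15 min at room temperature. The reaction was then started with 50 nM substrate and read immediately and after a further 10 min at room temperature.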
POLI inh = DNA polymerase iota (human) inhibition; Pol iota fluorescent replication assay, 10 min; Potency, µM (top dose mostly 115 µM), without a hit: at the top dose activity, negative = inhibition, actives largely listed as inhibitors; actives 1% (n = 390,000)
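Fluorescent replication assay read twice, at 0 min and 10 min after adding 50 nM (final) substrate. Enzyme (10 nM) and compounds were first incubated 15 min at room temperature; enzyme-free buffer wells were negative controls.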
Pol kappa inh-1 = inhibitors of human DNA polymerase kappa. Q9UBT6. purified Pol kappa, fluorescent DNA synthesis assay, 10 min. Potency, µM (highest dose often 107 µM), for inactives: at the top dose activity, negative = inhibition, usual class: inhibitors. actives 0.53% (n = 400,000); note: % is set by controls: 0 for no effect and ±100 for the full control effect
Target sequence (Q9UBT6 whole entry, looked up): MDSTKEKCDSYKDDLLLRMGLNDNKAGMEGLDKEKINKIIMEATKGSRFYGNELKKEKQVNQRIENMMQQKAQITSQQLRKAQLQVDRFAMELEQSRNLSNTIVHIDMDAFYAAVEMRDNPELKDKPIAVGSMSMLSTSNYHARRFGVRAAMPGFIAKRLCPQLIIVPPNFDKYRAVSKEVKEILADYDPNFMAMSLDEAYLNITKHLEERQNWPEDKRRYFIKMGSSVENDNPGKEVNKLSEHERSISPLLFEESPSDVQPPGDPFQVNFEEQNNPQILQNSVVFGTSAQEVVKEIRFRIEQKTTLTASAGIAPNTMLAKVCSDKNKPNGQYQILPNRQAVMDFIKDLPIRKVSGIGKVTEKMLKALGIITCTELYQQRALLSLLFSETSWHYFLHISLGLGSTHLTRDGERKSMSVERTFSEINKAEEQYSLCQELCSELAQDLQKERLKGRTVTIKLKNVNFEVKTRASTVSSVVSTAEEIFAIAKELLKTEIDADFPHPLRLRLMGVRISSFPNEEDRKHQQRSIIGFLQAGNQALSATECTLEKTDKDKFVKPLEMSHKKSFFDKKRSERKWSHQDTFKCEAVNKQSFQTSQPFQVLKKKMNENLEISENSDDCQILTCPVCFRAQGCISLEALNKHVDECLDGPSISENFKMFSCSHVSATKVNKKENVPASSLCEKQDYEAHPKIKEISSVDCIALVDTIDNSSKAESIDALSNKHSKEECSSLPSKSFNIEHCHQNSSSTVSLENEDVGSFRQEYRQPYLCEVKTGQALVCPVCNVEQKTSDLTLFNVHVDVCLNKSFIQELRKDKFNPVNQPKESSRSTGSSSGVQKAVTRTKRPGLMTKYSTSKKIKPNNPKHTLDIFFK
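50 nM final substrate added after 15 min RT preincubation of 10 nM Pol kappa with compound; fluorescence read at 0 and 10 min.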
Pol eta inh-1 = DNA polymerase eta (human) inhibition; recombinant Pol eta, fluorescent DNA replication assay; Potency, µM (series often up to 114 µM), inactives show top-dose activity change, negative = inhibition, actives largely listed as inhibitors; actives 1.2% (n = 390,000); note: % is set by controls: 0 for no effect and ±100 for the full control effect
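Fluorescent replication assay: 50 nM final substrate added after a 15 min room-temperature compound preincubation with 10 nM enzyme. Signal taken at 0 min and again at 10 min.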
Pol kappa inh-2 = Pol kappa (human) inhibition, cherry-pick confirmation; shares compounds with Pol eta inh-1; purified Pol-kappa, fluorescent strand-displacement substrate; Potency, µM, most hits filed as inhibitors; actives 76% (n = 920)
Pol eta inh-2 = confirmation of human DNA polymerase eta inhibitors. actives 64% (n = 2,600). Potency, µM, actives largely listed as inhibitors. Pol eta primer extension, TAMRA/BHQ fluorescence, 10 min. AID 720502. shares compounds with Pol eta inh-1
FEN1 inh-2 = confirmation of human FEN1 inhibitors; FEN1 flap cleavage, TAMRA/BHQ2 fluorogenic DNA substrate; actives 79% (n = 880); shares compounds with FEN1 inh-1; AID 720498; Potency, µM, actives largely listed as inhibitors; note: nearly all actives have a fitted effect of over 60% in size
The depositor's hits bear a star; ! = repeats disagree; [ ] = remark or other dose. Calls come from the whole dose curve; as a rule, active = well fitted curve in the direction sought with a large enough effect; inconclusive = small, poorly fitted or top-dose-only effect, or another doubt; inactive = no such curve, though single readings can be large; an effect the other way counts as inactive or inconclusive. Potency is the fitted concentration of half-maximal effect.

How did COc1ccc2cc(C(=O)NCc3ccccc3)c(=Nc3ccc(C(=O)O)cc3)oc2c1 do in these assays?
WRN inhibitor: -8%; FEN1 inh-1: 11%; Pol beta inh: 1%; POLI inh: 12%; Pol kappa inh-1: -7%; Pol eta inh-1: 32µM*; Pol eta inh-2: inconclusive

Results for O=C(C1CCCN(c2ncnc3c2nc2n3CCCCC2)C1)N1CCCCC1 (centres undefined) ?
WRN inhibitor: 8%; FEN1 inh-1: 16%; Pol beta inh: 15%; POLI inh: 12%; Pol kappa inh-1: 6%; Pol eta inh-1: -8%

Results for O=C(Nc1cccc(Br)c1)c1ccn[nH]1 ?
WRN inhibitor: 2%; FEN1 inh-1: -4%; Pol beta inh: 2%; POLI inh: 39%; Pol kappa inh-1: -16%; Pol eta inh-1: 5%

How did O=C(Cc1cnn(-c2ccccc2)c1)c1ccc(O)c(O)c1O do in these assays?
WRN inhibitor: 11µM*; FEN1 inh-1: 25µM*; Pol beta inh: inconclusive; POLI inh: inconclusive; Pol kappa inh-1: 2.5µM*; Pol eta inh-1: inconclusive; FEN1 inh-2: 34*

How did O=C(NOC(=O)c1ccccc1F)c1ccc(OC(F)F)cc1 do in these assays?
WRN inhibitor: -6%; FEN1 inh-1: 0%; Pol beta inh: -3%; POLI inh: 28%; Pol kappa inh-1: -14%; Pol eta inh-1: 1%

How did NS(=O)(=O)c1ccc(NC(=O)Cc2cccs2)cc1 do in these assays?
WRN inhibitor: -6%; FEN1 inh-1: -8%; Pol beta inh: -6%; POLI inh: 108%; Pol kappa inh-1: 1%; Pol eta inh-1: -12%

Results for COc1ccc(-c2nc3c(C(=O)NCCN(C)C)cccc3c3ccccc23)cc1 ?
WRN inhibitor: 56%; FEN1 inh-1: 32µM*; POLI inh: inconclusive; Pol kappa inh-1: 0%; Pol eta inh-1: 6%; FEN1 inh-2: 34*

How did CN(C)C=Nc1ccc2nc3c(cc2c1)[nH]c1ccccc13 do in these assays?
WRN inhibitor: inconclusive; FEN1 inh-1: inconclusive; Pol beta inh: inconclusive; POLI inh: -19%; Pol kappa inh-1: -3%; Pol eta inh-1: inconclusive; FEN1 inh-2: 30*

Results for Cn1c(=O)n(CC(=O)O)c(=O)c2c1nc1n2CCCN1Cc1ccccc1 ?
WRN inhibitor: 1%; FEN1 inh-1: -5%; Pol beta inh: -14%; POLI inh: 7%; Pol kappa inh-1: 0%; Pol eta inh-1: -8%

What do the screens show for `Cc1nnc(SCC(=O)NN2C(=O)NC3(CCCCC3)C2=O)s1`?
WRN inhibitor: 9%; FEN1 inh-1: -3%; Pol beta inh: 4%[57.1 µM]; POLI inh: 36%; Pol kappa inh-1: -19%; Pol eta inh-1: -13%

How did COC(=O)c1ccc(COc2ccc(/C=N/Nc3nc(C)cc(=O)[nH]3)cc2)cc1 do in these assays?
WRN inhibitor: -10%[11.6 µM]; FEN1 inh-1: inconclusive; Pol beta inh: 20µM*; POLI inh: inconclusive; Pol kappa inh-1: -7%; Pol eta inh-1: 89µM*; Pol kappa inh-2: inconclusive

Results for COc1ccc(NC(=O)C2CCCN(c3nnc(C)c4c(C)n(-c5ccccc5)nc34)C2)cc1Cl (centres undefined) ?
FEN1 inh-1: 10%; Pol beta inh: 71µM*; POLI inh: -30%; Pol kappa inh-1: inconclusive; Pol eta inh-1: 35µM*; Pol kappa inh-2: 17*; Pol eta inh-2: inconclusive

Results for CCOC(=O)C1=C(COC(=O)c2ccc([N+](=O)[O-])s2)NC(=O)NC1C (centres undefined) ?
WRN inhibitor: 25%; FEN1 inh-1: inconclusive; POLI inh: 50µM*; Pol kappa inh-1: inconclusive; Pol eta inh-1: 40µM*; Pol eta inh-2: inconclusive; FEN1 inh-2: 4.3*

How did O=C(Nc1ccc(N2CCN(c3ccc(O)cc3)CC2)cc1)Oc1ccccc1 do in these assays?
WRN inhibitor: -4%; FEN1 inh-1: -1%; Pol beta inh: 28%; POLI inh: 5%; Pol kappa inh-1: -8%; Pol eta inh-1: -6%

How did O=C(O)c1ccc(Nc2ncc([N+](=O)[O-])cc2[N+](=O)[O-])cc1 do in these assays?
WRN inhibitor: -3%[11.6 µM]; FEN1 inh-1: -3%; Pol beta inh: 25%; POLI inh: inconclusive; Pol kappa inh-1: -29%; Pol eta inh-1: 32µM*; Pol eta inh-2: 67*

How did COc1cc(/C=C2/C(=N)N3C(SC)=NSC3=NC2=O)ccc1OC(=O)c1ccco1 do in these assays?
WRN inhibitor: -31%; FEN1 inh-1: 5%; Pol beta inh: 3%; POLI inh: inconclusive; Pol kappa inh-1: -15%; Pol eta inh-1: -7%

How did O=C(Nc1ccccc1Cl)Oc1ccc(Cl)cc1Cl do in these assays?
WRN inhibitor: -5%; FEN1 inh-1: -8%; Pol beta inh: 3%; POLI inh: 40%; Pol kappa inh-1: -5%; Pol eta inh-1: -18%

Results for O=C(N/C(=C\c1ccc2c(c1)OCO2)C(=O)N1CCOCC1)c1cccs1 ?
WRN inhibitor: -4%; FEN1 inh-1: -4%; Pol beta inh: -2%; POLI inh: 5%; Pol kappa inh-1: -6%; Pol eta inh-1: -14%

Results for O=C(COC(=O)c1ccc([N+](=O)[O-])o1)NCc1ccc(F)cc1 ?
WRN inhibitor: 15%; FEN1 inh-1: inconclusive; POLI inh: inconclusive; Pol kappa inh-1: -25%; Pol eta inh-1: 89µM*; FEN1 inh-2: 13*

What do the screens show for `CCOC(=O)CCS(=O)(=O)c1nc(-c2ccccc2)cc(C(F)(F)F)n1`?
WRN inhibitor: inconclusive; FEN1 inh-1: 6%; Pol beta inh: -16%; POLI inh: 6%; Pol kappa inh-1: -7%; Pol eta inh-1: -24%

What do the screens show for `Nc1ccc(Br)c2cccnc12`?
WRN inhibitor: -15%; FEN1 inh-1: inconclusive; Pol beta inh: 20%; POLI inh: inconclusive; Pol kappa inh-1: 2%; Pol eta inh-1: inconclusive; Pol eta inh-2: inconclusive; FEN1 inh-2: 67*

What do the screens show for `CC[C@]12c3[nH]c4cc(CCC(=O)N(C)C)ccc4c3CCN1C(=O)[C@@H](CC(=O)NCCC1=CCCCC1)C[C@@H]2C(=O)N1CCN(C(=O)c2ccco2)CC1`?
WRN inhibitor: 2%; FEN1 inh-1: -3%; POLI inh: 40%; Pol kappa inh-1: 5%; Pol eta inh-1: -17%

How did c1cc2nc(C34CC5CC(CC(C5)C3)C4)[nH]c2cn1 do in these assays?
WRN inhibitor: -4%; FEN1 inh-1: -8%; Pol beta inh: -29%; POLI inh: 23%; Pol kappa inh-1: -13%; Pol eta inh-1: -16%

Screening results: PubChem BioAssay, National Center for Advancing Translational Sciences (NCATS)
